We go through 101 compounds from PubChem BioAssay AID434973 (Sanford-Burnham Center for Chemical Genomics, 2010).

Hit rate of the full screen: of about 330,000 compounds, about 4,900 (1.5%) were called active.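 Rule for the calls: active = inhibition above about 50% at the single test dose (limit read from the data); inactive = the rest.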 Many of the other results were omitted from the sample, so actives are more common in it than they were.

As usually defined, the inhibition is the drop in the measured response relative to a control, in per cent.

The target of the experiment is Sentrin-specific protease 7 (Homo sapiens) (UniProt Q9BQF6). In words: blockers of human SENP7 peptidase activity – biochemical, luminescence, uHTS, primary screen (AID 434973).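 Note: plate controls were DMSO with enzyme for no effect and no enzyme buffer wells for full effect.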 Conditions: recombinant SENP7, Z-RLRGG-aminoluciferin luminescence, 40 min; at 5 µM; hits give high values.
Regarding `Cc1ccnc(NC(=O)CCCOc2ccccc2)c1`, the inhibition is -12.2% (inactive). The value for `CN(CC(=O)Nc1ccc(F)cc1)CC(=O)N1CCCCC1` was 4.6% (inactive); that for `CC(=O)c1sc(N/N=C/c2ccc(C(C)C)cc2)nc1C` was 0.0938% (inactive).

In the case of `CC(OC(=O)c1cc2ccccc2[nH]1)C(=O)N(C)c1ccccc1` (stereo unspecified), the inhibition is -10.4% (inactive). Turning to `c1ccc(Nc2nc(-c3ccncc3)cs2)nc1`, the inhibition is 85.5% (active). The value for `CC(=O)c1sc(NC(=O)CCN2C(=O)C3CC=CCC3C2=O)nc1-c1ccccc1` (stereo unspecified) was 0.528% (inactive); that for `C=C(Cl)COC(=O)C1C2C=CC(C2)C1C(=O)O` (stereo unspecified) was -1.65% (inactive); that for `CCn1c(CC(=O)Nc2ccccc2C)nnc1SCC(=O)NC1=NCCS1` was -7.93% (inactive). Turning to `CCc1ccc(OCC(=O)OCC(=O)c2c(N)n(C)c(=O)n(C)c2=O)cc1`, the inhibition is -1.23% (inactive). For `CCCC(=O)Nc1nnc(CC(=O)OCC)s1`, the inhibition is -2.16% (inactive). Turning to `COc1cc(C(=O)NCc2nnc(SCC(=O)Nc3nc4ccc(C)cc4s3)o2)cc(OC)c1OC`, the inhibition is 3.97% (inactive).

As to `Cn1c(CCc2ccccc2)nnc1SCC(N)=O`, the inhibition was 0.317% (inactive). In the case of `S=c1[nH]nc(-c2cc(-c3ccsc3)n[nH]2)n1-c1ccccc1`, the inhibition is 4.56% (inactive).

Turning to `Cc1ccc(OC(=O)c2cc3ccccc3o2)cc1`, the inhibition was 80.7% (active). In the case of `Cn1c(CCN2CCCCCC2)nc2cc(NC(=O)Nc3ccccc3)ccc21` it was 10% (inactive); in that of `COc1cc(Cl)c(C)cc1NC(=O)CN1CCCCCC1`, 7.89% (inactive). For the compound `Cc1ccc2[nH]cc(CCNC(=O)C3CCCCC3)c2c1`, the inhibition is 5.37% (inactive).

With `O=C(Nc1ccc2c(c1)CCC2)c1ccc(Br)s1`, the inhibition was 69.4% (active).

For `Nc1c(C(=O)c2cccs2)sc2nsc(SCCN3CCCCC3)c12`, the inhibition is 9.3% (inactive). In the case of `O=C(Nc1ccccc1)c1cc2ccccc2[nH]1` it was 76% (active); in that of `O=C(CN1C(=O)c2ccc([N+](=O)[O-])cc2C1=O)Nc1nnc(C2CC2)s1`, -1.7% (inactive); in that of `Cc1ccccc1NC(=O)C(C)OC(=O)CCC(=O)N(CC(C)C)c1c(N)n(CC(C)C)c(=O)[nH]c1=O` (stereo unspecified), 9.72% (inactive). As for `Oc1ccccc1-c1cc(-c2ccc(Cl)cc2)n[nH]1`, the inhibition is 92% (active). Consider `COC(=O)c1ccc(NC(=O)Nc2ccc(C)cc2)cc1`, for which the inhibition is -0.387% (inactive). For the compound `CCCCNc1ccc(C(=O)Nc2cccc(C)n2)cc1[N+](=O)[O-]`, the inhibition was -7.17% (inactive). In the case of `COc1cc(C(=O)N2CCN(C)CC2)cc(OC)c1OC` it was -4.77% (inactive); in that of `O=C(Nc1ccc2oc(-c3ccc4ccccc4c3)nc2c1)c1cccs1`, -22.1% (inactive). As for `COc1ccc(/C=C/c2noc(-c3ccccc3OC(C)=O)n2)cc1`, the inhibition was 87.9% (active). The value for `COc1ccc(NC(=O)NCc2ccc3c(c2)OCO3)c(OC)c1` was 6.56% (inactive); that for `O=C(NCCC1=CCCCC1)c1ccc(-n2cncn2)cc1` was -9.22% (inactive); that for `Cc1nn(C)cc1C(=O)c1ccccc1` was 7.95% (inactive). `CCCC(CNC(=O)COC(=O)C1=NNC(=O)CC1)c1ccc(Cl)cc1Cl` (stereo unspecified): the inhibition is -4.17% (inactive). For the compound `O=C(O)c1ccccc1NC(=S)NC(NC(=O)c1ccccc1[N+](=O)[O-])C(Cl)(Cl)Cl` (stereo unspecified), the inhibition is 14% (inactive). In the case of `O=C(/C=C/c1ccc2c(c1)OCCO2)c1ccc(O)cc1`, the inhibition was 68.4% (active). In the case of `O=C(N[C@@H](Cc1ccccc1)C(=O)OCc1ccccc1)c1nc[nH]c1C(=O)N[C@@H](Cc1ccccc1)C(=O)OCc1ccccc1` it was 4.7% (inactive); in that of `CC(=O)N1CCN(S(=O)(=O)c2c(F)cc(F)c(Cl)c2F)CC1`, 2.44% (inactive); in that of `Cc1nonc1NC(=O)c1oc2ccccc2c1C`, -17.1% (inactive). In the case of `Cc1nc2ccccc2c(-c2ccccc2)c1C(=O)c1ccccc1`, the inhibition is -0.427% (inactive). Regarding `Cc1ccc(Nc2nc(Cl)c(C=O)s2)cc1`, the inhibition was 52.6% (active). As to `COC(=O)c1ccc(-n2cnc3ccccc32)nc1`, the inhibition is -0.937% (inactive). As for `COc1cc(/C=N/NC(=O)CCc2n[nH]c(=O)[nH]c2=O)ccc1O`, the inhibition is 2% (inactive).

Regarding `CN1C(=O)c2cccc3c(N)ccc(c23)C1=O`, the inhibition was -3.67% (inactive). Consider `O=C1COc2ccc(C(=O)COC(=O)CCOc3ccccc3)cc2N1`, for which the inhibition is 7.4% (inactive).

For the compound `Cc1ccnc(NC(=O)c2ccoc2C)c1`, the inhibition is 71.9% (active). In the case of `O=C(CC1OC(=O)c2ccccc21)NC1CCCCC1` (stereo unspecified) it was 1.77% (inactive); in that of `COc1cccc(-c2nc3cc(C)ccc3o2)c1`, 99.9% (active); in that of `Cn1c2c(c(=O)n(C)c1=O)C1c3ccccc3OCC1C(C)(C)O2` (stereo unspecified), -0.167% (inactive). Consider `COCCN(CCOC)c1nc(N)c2c(N)nc3c(c2c1C#N)CC(=O)N3Cc1ccc(Cl)cc1`, for which the inhibition is 58.9% (active). In the case of `CCCc1cc(C(=O)Nc2ccc(Cl)cn2)cs1` it was 76.6% (active); in that of `COC(=O)c1nn(-c2cccc(Cl)c2)ccc1=O`, 3.97% (inactive); in that of `O=C(NCc1ccccn1)c1c(O)c2c([nH]c1=O)CCCC2`, 53.8% (active). Turning to `CSCCC1NC2(C(=O)Nc3ccc(Cl)cc32)[C@@H]2C(=O)N(C3CCCC3)C(=O)[C@H]12` (stereo partly specified), the inhibition is 10.2% (inactive). As for `O=C(CCC(=O)c1cccs1)Nc1nc2ccccc2s1`, the inhibition is 1.54% (inactive). `O=C(c1cnn2ccccc12)N1CCc2ccccc21`: the inhibition is 52.8% (active).

As to `COc1ccc(/C=C2\CCc3ccccc3C2=O)c(OC)c1OC`, the inhibition is -0.625% (inactive). On to `Cc1cc2oc(=O)cc(CN3CCN(S(=O)(=O)c4cccs4)CC3)c2cc1C(C)C`, for which the inhibition is 8.53% (inactive).

For `C=CCN(C(=O)Nc1ccc2c(c1)nc(C)n2C)c1ccccc1`, the inhibition is 5.72% (inactive). As to `CCOC(=O)c1cnc(Nc2nc3ccccc3o2)nc1CSC(=S)N1CCCCC1`, the inhibition is 0.449% (inactive). Consider `C=CCN(c1ccc(C(=O)Nc2cc(C)cc(C)c2)cc1)S(C)(=O)=O`, for which the inhibition is 6.36% (inactive). Turning to `COc1ccccc1N=Cc1c(O)c2ccccc2oc1=O`, the inhibition was 88% (active). The value for `COc1cccc(-c2nnc(SCCOc3ccc4c(C)cc(=O)oc4c3)o2)c1` was 7.33% (inactive). Regarding `Cc1nonc1C(=O)N/N=C/c1ccc(O)cc1`, the inhibition was 98.8% (active). The value for `CCNC(=S)N1CCC(c2nc3cc(C)c(C)cc3[nH]2)CC1` was 1.02% (inactive); that for `Cc1nc(Cl)cc(N/N=C/c2ccccc2)n1` was 4.74% (inactive); that for `O=C(NC(=O)c1ccccc1)Nc1ccccc1O` was 55.8% (active). In the case of `CN1C/C(=C/c2cccs2)C(=O)/C(=C\c2cccs2)C1` it was 7.35% (inactive). The value for `CCCCN(CC(=O)NC(C)(C)C)C(=O)C(=O)Nc1ccc2c(c1)OCCO2` was -0.161% (inactive); that for `COC(=O)C1=C(C)N(c2ccc(C)cc2)/C(=C/c2ccc(O)cc2)C1=O` was 8.14% (inactive).

`Cc1ccc(-n2nc(-c3ccco3)cc2C(=O)NCc2cccnc2)cc1`: the inhibition is 0.29% (inactive). `COc1ccc(SC[C@H](Cc2ccccc2)N2CCN(CCc3ccccc3)CCC2=O)cc1`: the inhibition was -3.68% (inactive).

Take `O=[N+]([O-])c1ccccc1N/N=C1\CCc2ccccc21`: the inhibition was 54% (active).

For the compound `CCC1C=C(c2ccccc2)C=CN=C1N(CC)CC` (stereo unspecified), the inhibition was 2.68% (inactive). In the case of `COc1ccc(C(=O)Nc2cc(C)c(NC(=O)c3ccccc3OC)cn2)cc1`, the inhibition is 9.47% (inactive). Regarding `Cc1ccc2nc(/C(C#N)=C\c3ccc(OC(=O)c4cccs4)cc3)[nH]c2c1`, the inhibition was -1.03% (inactive). For `Fc1ccc2nc(N3CCCCC3)sc2c1`, the inhibition is 85.3% (active).

Take `CN(Cc1ccc(F)cc1Cl)S(=O)(=O)c1cccs1`: the inhibition is -5.99% (inactive). Take `O=C(Nc1ccn(Cc2ccccc2F)n1)c1ccc(COc2ccc(Cl)cc2Cl)o1`: the inhibition is -4.47% (inactive). For `Cc1ccc(C(=O)Nc2ccc(NC(=O)c3cccs3)cc2)c(C)c1`, the inhibition is -5.29% (inactive). In the case of `CCn1ccnc1CN(C)C(=O)c1cc(COc2ccc(Cl)cc2OC)on1` it was 5.22% (inactive); in that of `O=C(CN1C(=O)NC(Cc2ccccc2)(Cc2ccccc2)C1=O)NCC1CCCCC1`, -0.975% (inactive). The value for `O=C(COC(=O)/C=C/c1cccs1)NC1CCCCC1` was 6.28% (inactive). With `Cc1nnc2n1N=C(c1ccccc1)CS2`, the inhibition was -0.787% (inactive). In the case of `O=C(Nc1nnc(-c2ccccc2)o1)c1cccc(S(=O)(=O)N2CCOCC2)c1` it was -5.26% (inactive); in that of `COc1cccc(C(=O)NNC(=O)c2cccc(F)c2)c1`, 3.09% (inactive); in that of `CCC1C/C(=C/c2cccs2)C(=O)/C(=C/c2cccs2)C1` (stereo unspecified), 1.12% (inactive). For `CCc1ccc(NC(=O)C(=O)NNC(=O)c2cccs2)cc1`, the inhibition was 51.4% (active). As to `CCOc1ccc(N/C=C/C(=O)c2cc(OC)c(OC)c(OC)c2)cc1`, the inhibition was -14.5% (inactive). For the compound `Cc1cc(C(=O)N/N=C\C(Br)=C\c2ccccc2)c(C)o1`, the inhibition is 21.1% (inactive). The value for `COc1ccc([N+](=O)[O-])cc1N(CC(O)CN(CC(C)C)CC(C)C)S(=O)(=O)c1ccc(C)cc1` (stereo unspecified) was 3.08% (inactive); that for `O=C(COC(=O)c1ccco1)NCc1ccc(Cl)cc1` was -0.452% (inactive). Turning to `O=[N+]([O-])c1ccc(N/N=C2/CCCCC2c2ccccn2)c([N+](=O)[O-])c1` (stereo unspecified), the inhibition is -1.83% (inactive). As for `CCOC(=O)NNc1cc(C(F)(F)F)ccn1`, the inhibition was 13.9% (inactive). In the case of `CCC1CCCCN1CCNC(=O)c1[nH]c(C)c(C(C)=O)c1C` (stereo unspecified), the inhibition was 0.149% (inactive). In the case of `O=C(CNCCC1=CCCCC1)Nc1ccccc1N1CCCCCC1` it was -5.33% (inactive).

Regarding `Cc1ccc(OCc2nc3ccccc3n2C)cc1`, the inhibition was 59.7% (active). In the case of `O=C(Nc1ccc(Cl)cc1)Nc1ccc(C(=O)N2CCOCC2)cc1` it was 11.1% (inactive). For `N/C(=N\OC(=O)CC1CCCCC1)c1ccccc1`, the inhibition is 21.8% (inactive). As for `CCN(C(=O)COC(=O)c1c(C)nn(-c2ccccc2)c1Cl)c1c(N)n(Cc2ccccc2)c(=O)[nH]c1=O`, the inhibition was 2.84% (inactive). In the case of `COc1cc(/C=C(\C#N)c2nc3ccccc3[nH]2)ccc1O`, the inhibition is 93.7% (active). Consider `COc1ccc(/C(C)=N\NC(=O)c2ccc(-c3ccccc3)cc2)c(F)c1`, for which the inhibition is 3.63% (inactive). The value for `Cn1c(Nc2cccc(Cl)c2)nc2ccccc21` was 4.17% (inactive).
